Test results published in the supplement of paper PMC9950053.
Where a name gives a salt, the structure may show the parent alone.

These compounds were tested on Danio rerio larvae (5 dpf) (assay: habituation (activity change first vs second 5 min of 1-s interval sound, period 17) minus DMSO control (percentage points); higher = larger habituation measure than DMSO larvae). Details: 10 µM; exposure time: 3 h pre-incubation + 3 h imaging.
Experimental: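 Wild-type 5 dpf zebrafish larvae (n=48 per drug, 96-well plates, 28.5 °C) were exposed to Tocris FDA-approved library compounds at 10 µM (0.1% DMSO) for 3 h before and 3 h during imaging. Images were taken every 6 s during visual (moving coloured lines) and acoustic stimuli, and larvae were tracked with the DeepLabCut-based Z-LaP Tracker. Each behavioural measure is the treated-group mean minus the DMSO vehicle control mean (n=844), in percentage points. This mapping covers compounds with 4-character plate codes.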
`Nc1ncn([C@@H]2O[C@H](CO)[C@@H](O)[C@H]2O)c(=O)n1` [5-Azacytidine] was tested, and the habituation was 0.429.
Work on `C=CC(=O)N1CCC[C@@H](n2nc(-c3ccc(Oc4ccccc4)cc3)c3c(N)ncnc32)C1` [Ibrutinib] yielded a habituation of -7.32.
`O=C(O[C@@H]1C[C@@H]2C[C@H]3C[C@H](C1)N2CC3=O)c1c[nH]c2ccccc12` [Dolasetron mesylate] was tested, and the habituation was 1.05.
For `CCc1c2c(nc3ccc(OC(=O)N4CCC(N5CCCCC5)CC4)cc13)-c1cc3c(c(=O)n1C2)COC(=O)[C@]3(O)CC`, the habituation was 9.09.
Compound `Nc1ccn([C@@H]2O[C@H](CO)[C@@H](O)C2(F)F)c(=O)n1` [Gemcitabine hydrochloride] has a habituation of -1.55.
`COc1cc2ncnc(Nc3ccc(F)c(Cl)c3)c2cc1OCCCN1CCOCC1` [Iressa] gave a habituation of 1.15.
Compound `CC(=O)S[C@@H]1CC2=CC(=O)CC[C@]2(C)[C@H]2CC[C@@]3(C)[C@@H](CC[C@@]34CCC(=O)O4)[C@H]12` [Spironolactone] has a habituation of 2.5.
With `CC(=O)O[C@]1(C(C)=O)CC[C@H]2[C@@H]3C=C(C)C4=CC(=O)CC[C@]4(C)[C@H]3CC[C@@]21C` [Megestrol Acetate] the habituation was -3.62.
`CN/C(=N\CCSCc1nc[nH]c1C)NC#N` [Cimetidine] gave a habituation of 5.23.
`OC(CNCC(O)C1CCc2cc(F)ccc2O1)C1CCc2cc(F)ccc2O1` (stereo not given) [Nebivolol hydrochloride] gave a habituation of -10.1.
With `Nc1cc(N2CCCCC2)nc(N)[n+]1[O-]` [Minoxidil] the habituation was 7.65.
`CC(C)c1nc(CN(C)C(=O)N[C@H](C(=O)N[C@@H](Cc2ccccc2)C[C@H](O)[C@H](Cc2ccccc2)NC(=O)OCc2cncs2)C(C)C)cs1` [Ritonavir] gave a habituation of -0.524.
Work on `CCCN(CCc1cccs1)[C@H]1CCc2c(O)cccc2C1` [Rotigotine hydrochloride] yielded a habituation of -11.4.
`Cc1cc(C2CCCCC2)n(O)c(=O)c1` [Ciclopirox] gave a habituation of -2.51.
`CCCCC(=O)N(Cc1ccc(-c2ccccc2-c2nnn[nH]2)cc1)[C@H](C(=O)O)C(C)C` [Valsartan] showed a habituation of 2.48.
With `Brc1c(NC2=NCCN2)ccc2nccnc12` the habituation was -6.57.
With `N#Cc1ccc(C(c2ccc(C#N)cc2)n2cncn2)cc1` [Letrozole] the habituation was 3.66.
`C#C[C@]1(O)CC[C@H]2[C@@H]3CCC4=CC(=O)CC[C@@H]4[C@H]3CC[C@@]21CC` [Levonorgestrel] showed a habituation of -7.5.
With `CCOC(=O)c1ncn2c1CN(C)C(=O)c1cc(F)ccc1-2` [Flumazenil] the habituation was -2.62.
`Cc1nnc(C(C)C)n1C1C[C@H]2CC[C@@H](C1)N2CC[C@H](NC(=O)C1CCC(F)(F)CC1)c1ccccc1` (stereo in doubt) [Maraviroc] gave a habituation of 3.31.
`CCOc1cc(CC(=O)N[C@@H](CC(C)C)c2ccccc2N2CCCCC2)ccc1C(=O)O` [Repaglinide] showed a habituation of -7.53.
With `CC(C)C(=O)OCC(=O)[C@@]12O[C@H](C3CCCCC3)O[C@@H]1C[C@H]1[C@@H]3CCC4=CC(=O)C=C[C@]4(C)[C@H]3[C@@H](O)C[C@@]12C` [Ciclesonide] the habituation was 0.71.
For `NS(=O)(=O)c1cc(C(=O)O)c(NCc2ccco2)cc1Cl` [Furosemide], the habituation was 2.23.
Compound `Nc1ncn([C@H]2C[C@H](O)[C@@H](CO)O2)c(=O)n1` [Decitabine] has a habituation of 7.42.
For `CC(C)C(=O)Nc1ccc([N+](=O)[O-])c(C(F)(F)F)c1` [Flutamide], the habituation was -15.4.
`Cn1cnc([N+](=O)[O-])c1Sc1ncnc2[nH]cnc12` [Azathioprine] was tested, and the habituation was -3.52.
For `CCOC(=O)C1=C(C)NC(C)=C(C(=O)OC)C1c1cccc(Cl)c1Cl` (stereo not given) [Felodipine], the habituation was -11.4.
`CCN(CC)CCNC(=O)c1c(C)[nH]c(/C=C2\C(=O)Nc3ccc(F)cc32)c1C` [Sunitinib malate] showed a habituation of 5.06.
Compound `CN1CC(=O)N2[C@H](c3ccc4c(c3)OCO4)c3[nH]c4ccccc4c3C[C@@H]2C1=O` [Tadalafil] has a habituation of -0.158.
Compound `COC(=O)C1=C(C)NC(C)=C(C(=O)OC(C)C)C1c1cccc2nonc12` (stereo not given) [Isradipine] has a habituation of -15.1.
Work on `Cc1cn([C@H]2C=C[C@@H](CO)O2)c(=O)[nH]c1=O` [Stavudine] yielded a habituation of -0.444.
`CN(CCOc1ccc(CC2SC(=O)NC2=O)cc1)c1ccccn1` (stereo not given) [Rosiglitazone] showed a habituation of 2.04.
`Cc1cccc(C)c1OCC(C)N` (stereo not given) [Mexiletine hydrochloride] was tested, and the habituation was 6.36.
`Cc1ccc(N(CC2=NCCN2)c2cccc(O)c2)cc1` [Phentolamine Mesylate] was tested, and the habituation was 8.8.
For `CCN(Cc1ccncc1)C(=O)C(CO)c1ccccc1` (stereo not given) [Tropicamide], the habituation was 2.39.
Work on `C/C(O)=C(\C#N)C(=O)Nc1ccc(C(F)(F)F)cc1` [Teriflunomide] yielded a habituation of -2.85.
Work on `C[C@@H](O[C@H]1OCCN(Cc2n[nH]c(=O)[nH]2)[C@H]1c1ccc(F)cc1)c1cc(C(F)(F)F)cc(C(F)(F)F)c1` [Aprepitant] yielded a habituation of 1.46.
`CNC(=O)c1ccccc1Sc1ccc2c(/C=C/c3ccccn3)n[nH]c2c1` [Axitinib] gave a habituation of 0.305.
`CCOC(=O)[C@H](CCc1ccccc1)N[C@@H](C)C(=O)N1[C@H](C(=O)O)C[C@@H]2CCC[C@@H]21` [Ramipril] showed a habituation of 0.42.
`N[C@@H]1[C@H]2CN(c3nc4c(cc3F)c(=O)c(C(=O)O)cn4-c3ccc(F)cc3F)C[C@@H]12` [Trovafloxacin mesylate] gave a habituation of -4.07.
